Data published in PubChem BioAssay AID720553 (National Center for Advancing Translational Sciences (NCATS), 2013).
About 3,300 (0.97%) of roughly 340,000 compounds were called active. The sample holds actives, similar compounds and a random draw of the others, so the mix is not that of the screen. Unmarked numbers belong to inactive results.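 The calls were made as follows: active = maximum activity change below -70%; inconclusive = maximum activity change from -70% to -50%; inactive = maximum activity change above -50%.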
% is scaled to controls: 0 for no effect and ±100 for the full control effect.

Each compound was assayed on Potassium voltage-gated channel subfamily H member 2, brain isoform KCNH2 3.1 (human) (assay: qHTS for Inhibitors of KCHN2 3.1: Mutant qHTS). Settings: U2OS KCNH2 3.1, thallium flux FluxOr; stronger effect = lower value.
Summary of the method: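 U2OS cells transduced with KCNH2 3.1 mutant virus (1.77 x 10^8 /mL, 4 h), plated overnight at 37 C, loaded 45 min with FluxOr dye plus Red40 quencher. Thallium flux rate constant from kinetic reads after stimulation buffer, normalised to controls.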
For `CCOC(=O)c1[nH]ncc1CN1CCCC(C(=O)c2ccc(OC)cc2C)C1` (stereo unspecified), the activity change was -6.21%. For `Cc1ccc(OCc2n[nH]c(=S)n2-c2ccccc2)cc1`, the activity change was -4.15%. Compound `NC(=S)NN=Cc1ccc(OC(=O)COc2cc(Cl)c(Cl)cc2Cl)cn1` has an activity change of -0.923%. With `CC1CN(C(=S)Nc2cccc(F)c2)CC(C)O1` (stereo unspecified) the activity change was 6.1%. `N#Cc1cccc(NC(=O)CN2CCCCCC2)c1` gave an activity change of 13.8%. `CC(=O)Nc1ccc(OCC(O)CN2CCN(c3ccccc3Cl)CC2)cc1` (stereo unspecified) was tested, and the activity change was -1.41%. Compound `CCN(CC)C(=O)C1=C(C)N(Cc2ccccc2)C(=O)C(CC(=O)NC(c2ccccc2)c2ccccc2)C1` (stereo unspecified) has an activity change of 0.781%. With `Cc1ccc(S(=O)(=O)N(C)C)cc1NC(=O)/C=C/c1cccs1` the activity change was -14.2%. `O=C(NCc1nnnn1-c1ccc(Cl)cc1)c1ccc([N+](=O)[O-])o1` showed an activity change of -3.24%. `N#Cc1cccc(Nc2c3c(nc4ccccc24)CCCC3)c1` was tested, and the activity change was -94.8% (active). In the case of `CNC(=O)/C(=C\C=C\c1ccccc1)NC(=O)c1ccc([N+](=O)[O-])cc1`, the activity change was -78.9% (active). With `C=CCNC(=O)COC(=O)c1ccccc1C(=O)N(C)C1CCCCC1` the activity change was -110% (active). `Cc1cccnc1NC(=O)CSc1nnc(COc2ccc(C(C)C)cc2)n1C` was tested, and the activity change was 13.2%. `C[C@H](CO)N1C[C@H](C)[C@@H](CN(C)Cc2ccc3c(c2)OCO3)OCc2cnnn2CCCC1=O` was tested, and the activity change was -0.449%. With `COc1ccc(S(=O)(=O)N2CCN(CC(=O)N3CCNC3=O)CC2)cc1OC` the activity change was 12.9%. `CCOC(=O)N1CCN(Cc2nc(N)nc(Nc3ccc(C)cc3)n2)CC1` was tested, and the activity change was -78.5% (active). `COCOCCn1cc(CN2CCS(=O)(=O)N(Cc3ccc(-c4ccccc4)cc3)C(CC(C)C)C2=O)nn1` (stereo unspecified) showed an activity change of -28.9%. `O=C(NCCc1ccccc1)/C(=C\c1ccc([N+](=O)[O-])cc1)NC(=O)c1ccccc1` gave an activity change of -33.9%. `COc1ccc(N2CC(NS(=O)(=O)c3ccc4ccccc4c3)CC2=O)cc1` (stereo unspecified) was tested, and the activity change was -102% (active). `Fc1ccccc1/C=N/Nc1cc(N2CCCCC2)ncn1` gave an activity change of 11.8%. Work on `CC1CC(NC(=S)N(C)C)CC(C)(C)C1` (stereo unspecified) yielded an activity change of -0.254%. `COC(=O)c1ccccc1N=NNc1ccc([N+](=O)[O-])cc1` was tested, and the activity change was 5.4%. Compound `Cc1ccccc1C#CC1=CC(=O)CC(C)(C)C1` has an activity change of -7.29%. For `COc1cc(C(=O)NC2CCN(Cc3ccccc3)CC2)cc(Cl)c1OC(C)C`, the activity change was -16.6%. In the case of `Cc1cccc(C)c1NC(=O)N1CC(C)OC(C)C1` (stereo unspecified), the activity change was -192% (active). `CCCCCC(O)(CCN1CCCCC1)c1ccccc1` (stereo unspecified) was tested, and the activity change was -102% (active). With `O=C(CN1CCN(c2ccccc2)CC1)Nc1ccc(F)cc1` the activity change was 0.316%. `CCCS(=O)(=O)N1CCC(CCOc2ccccc2)(C(=O)OCC)CC1` was tested, and the activity change was -4.06%. `CCCCN1C(N)=NC[C@@H]1Cc1ccccc1` showed an activity change of 12.8%. With `COc1ccc([C@H]2N[C@]3(CCCN(CC4CCCCC4)C3=O)[C@H]3C(=O)N(C)C(=O)[C@@H]23)cc1` the activity change was 4.21%. For `O=C(Nc1cc(F)ccc1F)c1ccc2c(=O)n3c(nc2c1)CCC3`, the activity change was -2.54%. With `O=C(CCCN1C(=O)C2C3C=CC(C3)C2C1=O)N1CCN(c2ccccc2)CC1` (stereo unspecified) the activity change was 7.28%. Work on `Cc1ccc(C(=O)NC(C)c2ccccc2)cc1Br` (stereo unspecified) yielded an activity change of -9.99%. For `CCOC(=O)CSc1nnc(CNC(=O)c2ccco2)n1-c1ccc(F)cc1`, the activity change was -10.2%. Compound `O=C(COC(=O)c1ccc(F)cc1)Nc1ccc2c(c1)OCO2` has an activity change of -1.18%. Compound `OCC1OC(n2cnc3c(N4CCCC4)ncnc32)C(O)C1O` (stereo unspecified) has an activity change of 3.35%. With `O=[N+]([O-])c1ccc(N2CCN(CC(O)COc3ccccc3)CC2)cc1` (stereo unspecified) the activity change was -90.3% (active). `C[C@H]1CN([C@@H](C)CO)C(=O)c2cc(-c3ccccc3F)cnc2O[C@H]1CN(C)C(=O)C1CCOCC1` showed an activity change of -1.4%. In the case of `CCOc1ccc(Br)cc1S(=O)(=O)N1CCC(C(=O)O)CC1`, the activity change was -119% (active). In the case of `C[C@@H]1CN([C@H](C)CO)C(=O)c2cc(-c3ccc(F)cc3)cnc2O[C@H]1CN(C)C(=O)c1ccc(F)cc1`, the activity change was -4.52%. `CC1(C2CC2)NC(=O)N(CC(=O)N2CCN(c3ccccc3F)CC2)C1=O` (stereo unspecified) gave an activity change of 3.05%. In the case of `Cc1cc2cc3n(c2nn1)N=C(Cl)CC3`, the activity change was -0.335%. `Cc1cccc2sc(N(CCCN(C)C)C(=O)CCS(=O)(=O)c3ccccc3)nc12` was tested, and the activity change was -7.9%. `Cc1nc(N2CCC(C)CC2)c2c(C)c(C(=O)Nc3cc(F)ccc3C)sc2n1` showed an activity change of -5.3%. `COc1ccc(CN2C(=O)C(CC(=O)NCc3cccc4ccccc34)CC(C(=O)N3CCOCC3)=C2C)cc1` (stereo unspecified) gave an activity change of 6.14%. Work on `Cn1c(CNC(=O)c2ccccc2F)nnc1SCc1ccc(F)cc1` yielded an activity change of 18.4%. In the case of `COC(=O)[C@@H](Cc1ccccc1)NC(=O)NCCc1ccccc1`, the activity change was -9.89%. Work on `S=C(NN=Cc1ccccn1)Nc1ccccn1` yielded an activity change of -6.69%. `COc1ccc(CN2CCC(c3nc4ccc(Cl)cc4[nH]3)CC2)cc1` was tested, and the activity change was -98.1% (active). In the case of `Cn1c(SCC(=O)N2CCCc3ccccc32)nc2ccccc2c1=O`, the activity change was -2.54%. `C[C@@H]1CN([C@H](C)CO)C(=O)CCCn2cc(nn2)CO[C@H]1CN(C)S(C)(=O)=O` showed an activity change of 21.6%. With `CCN(CC(=O)Nc1ccc(NC(C)=O)cc1)C(=O)C1CC(=O)N(c2ccc3c(c2)OCCO3)C1` (stereo unspecified) the activity change was 0.735%. `CCOc1cc(/C=N/Nc2cc(C)nc3ccc(C)cc23)ccc1O` gave an activity change of -2.46%. `CC(=O)Nc1ccc(NC(=O)CCCNC(=O)c2ccc(Cl)cc2)cc1` showed an activity change of 7.78%. For `COCCN1Cc2cccc(C(=O)Nc3ccccc3OC)c2C1=O`, the activity change was -4.17%. `Cc1cc2oc(=O)cc(CN3CCN(S(=O)(=O)c4cccs4)CC3)c2cc1C(C)C` gave an activity change of -5.54%. `O=S1(=O)CCN(C2CCCCCCCCCCC2)CC1` showed an activity change of -0.635%. `CC1=C(C(=O)N2CCOCC2)CC(CC(=O)NCCN2CCOCC2)C(=O)N1CCC1=CCCCC1` (stereo unspecified) was tested, and the activity change was 16%. For `O=C(CN1CCSCC1)N/N=C/c1ccc(F)cc1`, the activity change was 1.88%. In the case of `O=C(Nc1nonc1-c1ccc(Cl)cc1)c1ccco1`, the activity change was -7.1%. With `CSCCC(NC(=O)COc1ccccc1)C(=O)N1CCN(c2cccc(C(F)(F)F)c2)CC1` (stereo unspecified) the activity change was -70% (active). For `O=C(Nc1cccc(NC(=O)c2ccccc2[N+](=O)[O-])c1)c1ccccc1Cl`, the activity change was -165% (active). With `OC(CN1C2=NCCCN2c2ccccc21)c1ccc(Br)cc1` (stereo unspecified) the activity change was -80.8% (active). Work on `Cc1cc2c(cc1C)N(Cc1ccccc1)C1=NCCCN12` yielded an activity change of -15.2%. `C[C@H]1CN([C@@H](C)CO)S(=O)(=O)c2ccc(Br)cc2O[C@H]1CN(C)C(=O)c1cnccn1` showed an activity change of 10.6%. Compound `COc1ccccc1NC(=O)C1=C(C)Nc2ncnn2C1c1ccc(C)o1` (stereo unspecified) has an activity change of 0.24%. `COc1cccc(CNCCc2c[nH]c3ccccc23)c1OCc1ccccc1F` was tested, and the activity change was -1.51%. Work on `Cc1ccc(OCC(=O)Nc2ccccc2C(=O)NC2CC2)cc1` yielded an activity change of 21%. In the case of `CCOc1ccc(-c2nc(N)ncc2-c2ccccc2OC)c(O)c1`, the activity change was -18.2%. For `CCNC(=O)COc1cc(C)c(Br)c(C)c1`, the activity change was -198% (active). For `CC1(c2cccc(N)c2)OCCO1`, the activity change was -12.6%. For `Cc1ccc(C(c2nnnn2CS(=O)(=O)c2ccc(C)cc2)N2CCC(C(N)=O)CC2)cc1` (stereo unspecified), the activity change was 1.37%. In the case of `O=C(COC(=O)c1ccc(S(=O)(=O)N2CCCCCC2)cc1)Nc1ccccc1C(F)(F)F`, the activity change was -2.65%. Work on `COc1ccc(CN2C(=O)C(CC(=O)NCCCCc3ccccc3)CC(C(=O)N3CCOCC3)=C2C)cc1` (stereo unspecified) yielded an activity change of -14.3%. `CC(C)(C)N(CC#CCC(O)(c1ccccc1)C1CCCC1)CCO` (stereo unspecified) gave an activity change of -6.97%. `COc1ccccc1C(CNC(=O)c1cccc(S(=O)(=O)Nc2ccc(F)cc2)c1)N(C)C` (stereo unspecified) gave an activity change of 0.933%. `Cc1ccc(NC(=O)c2ccn(C(=O)Nc3ccccc3)n2)c(C)c1` was tested, and the activity change was 11.1%. With `COc1ccc(C(=O)OCC(=O)Nc2cc(C)on2)cc1F` the activity change was -0.754%. `Cc1ccc(C(=O)NNc2ncnc3ccccc23)cc1` was tested, and the activity change was -135% (active). `COCCCN1C(=O)C(CC(=O)NCc2cccs2)CC(C(=O)N2CCOCC2)=C1C` (stereo unspecified) was tested, and the activity change was 3.81%. For `CC(C)CC1C(=O)N(Cc2cn(Cc3ccco3)nn2)CCS(=O)(=O)N1Cc1ccc(-c2ccc(Cl)c(Cl)c2)cc1` (stereo unspecified), the activity change was -7.55%. For `CCOC(=O)CSc1nc2c(sc(=S)n2CCc2ccccc2)c(=O)n1Cc1ccco1`, the activity change was -91% (active). Compound `CCOC(=O)c1cccc(NS(=O)(=O)c2c(C(=O)N3CCCCCC3)c(C)n(C)c2C)c1` has an activity change of 0.277%. Compound `Nc1cc(=O)c2[nH]cnc2[nH]1` has an activity change of 4.52%. With `COc1ccc2nc(-c3ccccn3)ccc2c1` the activity change was 6.65%. In the case of `COc1ccc(Nc2nc(-c3ccccc3)cs2)cc1`, the activity change was -83.5% (active).
